Screens (PubChem)
An excerpt weighted towards active compounds, which were near 20% of everything screened.
CHX counter – affects cycloheximide protein synthesis inhibition readout, counter-screen; cell reporter, cycloheximide protein synthesis inhibition counterscreen; max response, %; actives 12% (n = 300,000); in the data active = max response mostly above about 13%, no sharp cut-off; inactive = mostly below about 14%; also: read at 38.3 µM for the half of the compounds with a filed dose
HCMV antiviral – blocks human cytomegalovirus replication | HFF cells, HCMV-luciferase reporter, 72 h; hits give low values | activity change, negative = inhibition, % at 57.5 µM | actives 4.5% (n = 410,000); in the data active = activity change below about -60%; inconclusive = no clear call, values can overlap the other calls; inactive = above about -39%
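Compounds were evaluated in HFFs infected with an HCMV luciferase reporter virus (MOI 1 PFU/cell). Luciferase in lysates collected 72 h post infection served as the replication measure.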
Pf growth 48h – P. falciparum growth inhibition at 48 hours (one generation) | P. falciparum luciferase growth in erythrocytes, 48 h | Potency, µM (doses to about 28.7 µM), usual class: inhibitors | actives 5.9% (n = 310,000)
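Parasite viability was followed by luminescence of a genomically integrated firefly luciferase. Cultures held 0.1% parasitemia at 2% hematocrit (final), incubated under 5% CO2 at 37 C.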
Pf growth 96h – P. falciparum growth inhibition at 96 hour, primary screen for plastid delayed-death inhibitors. P. falciparum luciferase reporter growth, 96 h. Potency, µM (top dose mostly 28.7 µM), usual class: inhibitors. actives 6.9% (n = 320,000)
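Compounds incubated with erythrocytes infected by luciferase-expressing P. falciparum (2% hematocrit, 0.05% parasitemia final) for 96 hours, 37 C in 5% CO2. Growth inhibition scored as decreased luciferase luminescence.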
Shiga toxin inh – Shiga toxin inhibition; AID 2315; Vero cells, Shiga toxin protein synthesis inhibition reporter; inhibition, % at 38.7 µM; actives 9.2% (n = 290,000); in the data active = inhibition mostly above about 28%, no sharp cut-off; inactive = mostly below about 43%
A number is an active result; . = inactive; ? = inconclusive; / = no result shown. Unless noted, calls follow the shape of the dose curve; as a rule, active = well fitted inhibition curve with a large enough effect; inconclusive = small, poorly fitted or top-dose-only effect, or another doubt; inactive = no such curve, though single readings can be large or run the other way.

SMILES	CHX counter	HCMV antiviral	Pf growth 48h	Pf growth 96h	Shiga toxin inh
O=C(c1cc(-c2ccc(F)cc2)nc2ccccc12)N1CCN(C2CCS(=O)(=O)C2)CC1 (centres undefined)	/	.	.	?	/
CCN(CC)CCCNC(=O)c1ccc2c(c1)NC(=O)C(CS(=O)(=O)Cc1cccc(Br)c1)N2 (centres undefined)	/	.	/	/	/
CCOC(=O)[C@H]1[C@H]2COc3ccccc3[C@@H]2N2C(=O)c3cc(Br)ccc3NC(=O)[C@@]12C	/	.	4.15µM	6.57µM	/
COc1ccc(C(=O)Nc2cccnc2)cc1OC	13	.	.	.	.
CCOc1ccc(CN(C(=O)c2cc3ccccc3oc2=O)C2CCS(=O)(=O)C2)cc1 (centres undefined)	68	.	.	.	111
Cc1ccc(CCNC(=O)c2cc3c(=O)n(C)c4ccccc4c3n2C)cc1	/	.	/	/	/
CCCC(=O)Oc1ccc(-c2nccc(C(OC)OC)n2)cc1	.	?	.	.	52
Cc1ccc(C)c(N2CCN(C(=O)CN(C)S(=O)(=O)c3cnc[nH]3)CC2)c1	.	.	?	/	.
CCN(CC)C(=O)CNC(=O)c1nn(-c2ccc(OC)c(Cl)c2)c(=O)c2ccccc12	.	.	4.1µM	.	.
O=C(NCCCNC(=O)c1ccccn1)c1ccc(Cl)cc1	.	.	.	.	.
Cc1ccc(Cn2nnc3c(=O)[nH]c(C4CCN(S(=O)(=O)Cc5ccccc5)CC4)nc32)cc1	31	.	?	.	78
CC1(C)CC(N2CCOCC2)=CC(=[N+]2CCOCC2)C1	.	?	13.1µM	8.28µM	.
Cc1cccc(CSCc2nnc(N)s2)c1	19	.	.	.	39
FC(F)(F)c1cc(C(F)(F)F)c2ccc(N3CCN(c4ccc(Cl)cc4)CC3)nc2n1	.	.	.	.	.
CCC(C)CCN1C(Nc2ccccc2)=NC[C@@H]1CC(C)C (some centres undefined)	.	.	?	?	.
O=C(c1ccco1)n1nc(NCc2ccccc2)nc1NCc1ccccc1	9.9	.	.	.	37.2
O=C(Nc1ccncc1)c1ccc(Cl)c(S(=O)(=O)N2CCCCC2)c1	/	/	?	1.9µM	/
O=C(Nc1ccc(Cl)c(S(=O)(=O)N2CCCCC2)c1)c1ccncc1	/	-77	?	7.4µM	/
CCOc1ccccc1NC(=O)N1CC(CC)Oc2ccccc21 (centres undefined)	/	.	/	/	/
CCOC(=O)C1(Cc2cccc(OC)c2)CCN(Cc2cccn2-c2nccs2)CC1	.	.	12µM	?	.
Cc1c(Cl)cccc1-n1ncc(C(=O)N2CCN(C)CC2)c1C1CCN(C(=O)OC(C)(C)C)CC1	/	.	/	/	/
Cc1ccc(OCCSCc2nc3ccccc3[nH]2)cc1	.	.	?	?	.
CCCCCCSc1cc(-c2nc3cnccn3c2NCc2ccccc2)ccc1OC	/	/	7.4µM	5.9µM	/
CCn1c(=O)c2cc(C(=O)N3CCN(c4cccc(OC)c4)CC3)sc2c2ccccc21	/	.	/	/	/
CCOc1ccc(NC(=O)CN2C(=O)NC(C)(c3ccc4c(c3)OCCCO4)C2=O)cc1OCC (centres undefined)	/	.	/	/	/
SMILES	CHX counter	HCMV antiviral	Pf growth 48h	Pf growth 96h	Shiga toxin inh
Cc1ccc(-n2ncc3c(=O)n(CC(=O)N(C(C)C)C(C)C)cnc32)cc1	.	.	.	13µM	.
COc1ccc(NC(=O)CCNC(=O)c2ccccc2Cl)cc1OC	.	?	.	?	.
CCOC(=O)c1ccc(NC(=S)NNC(=O)c2cc(-c3cccnc3)nc3ccccc23)cc1	.	.	4.1µM	.	.
CCOc1ccc(S(=O)(=O)NCC(=O)NC2CCCCC2)cc1	/	.	.	?	/
O=C1CCCCC1(c1ccccc1)c1ccccc1	/	.	/	/	/
COc1cc(/C=N/c2oc(C)c(C)c2C#N)cc(Br)c1O	.	.	.	.	.
CN(C)c1ccc(C=C2C=CC=C2)cc1	/	.	/	/	/
COc1ccc(C(C(=O)NC2CCCC2)N(C(=O)c2snc(-c3ccc(F)cc3)c2N)c2ccc(OC)cc2)cc1 (centres undefined)	.	.	?	5.2µM	.
O=C1OCCC/C1=C\c1ccc2c(c1)OCO2	.	.	.	.	.
Fc1ccc(C2CC(c3cccs3)=NN2c2ccccc2)cc1 (centres undefined)	.	.	?	.	.
CC(C)C(=O)NCCc1nc(-c2ccccc2Cl)no1	/	-60	/	/	/
COc1ccc2nc(N(Cc3cccnc3)C(=O)C3COc4ccccc4O3)sc2c1 (centres undefined)	/	.	/	/	/
CC(=O)Nc1ccc(-c2nc3c(C)cccc3[nH]2)cc1	44.6	.	.	.	109.6
COc1ccc(C(C)=O)cc1CC(C(=O)c1ccc(F)cc1)N(C)C (centres undefined)	.	.	?	10.4µM	.
C/C=C/C(=O)[C@@H](C)[C@@H](/C=C/C[Si](C)(C)C)c1ccccc1	.	/	/	/	.
COc1ccc2cc(-c3cc(C(=O)OCC(=O)Nc4c(C)n(C)n(-c5ccccc5)c4=O)c4ccccc4n3)ccc2c1	31	.	.	.	53
CCOc1ccc(CNC(=O)C2Cc3ccccc3N2C(=O)CC)cc1OC (centres undefined)	/	.	/	/	/
CC(C)(C)c1ccc(N2C(=O)Cc3c2nc(N)c(C#N)c3N)cc1	35	.	.	/	.
CCOc1ccc(Cn2nnc(C(=O)NCc3ccc(OC)cc3)c2N)cc1	.	.	.	0.93µM	.
COc1cccc(NC(=O)CC(=O)Nc2ccc3nc4n(c(=O)c3c2)CCCCC4)c1	/	-72	/	/	/
CCc1ccc(-c2cn(-c3nc(C)cc(C)n3)c(=N)o2)cc1	22.9	-100.6	?	10.4µM	.
Cc1cccc(-c2noc(-c3cc4ccccc4oc3=O)n2)c1	29.4	.	.	.	84.9
COc1ccc(C2Nc3ccccc3C(=O)N2c2ccc(C)cc2)cc1COc1ccccn1 (centres undefined)	36.7	.	.	.	.
O=C(Nc1cccc(O)c1)C1CC(c2cccc(Br)c2)=NO1 (centres undefined)	.	.	.	.	.
O=C(COc1ccccc1)Nc1ccccc1Oc1ccccc1	.	?	.	.	.
SMILES	CHX counter	HCMV antiviral	Pf growth 48h	Pf growth 96h	Shiga toxin inh
CCOc1ccc(CN(C(=O)c2ccccn2)c2ccc(OC)c(Cl)c2)cc1	.	.	.	.	64
O=C(NCCc1ccc(Cl)cc1)c1nnc(Cc2ccc(F)cc2)o1	/	.	/	/	/
O=C(CN(C(=O)C1CSC(=O)C1)c1ccc(F)cc1)NCc1ccc2c(c1)OCO2 (centres undefined)	.	.	.	?	.
COc1cc(NC(=O)C2CC(c3c(F)cccc3Cl)=NO2)cc(OC)c1OC (centres undefined)	.	.	.	.	.
Cc1cccc(CC(=O)Nc2ccc(C(=O)N3CCOCC3)cc2)c1	.	.	.	2.3µM	.
CN1[C@@H]2CC[C@H]1CC(OC1c3ccccc3CCc3ccccc31)C2 (some centres undefined)	/	.	4.7µM	?	/
CCOc1ccc(NC(=O)CSc2cn[nH]n2)cc1	/	.	.	.	/
Cn1nccc1C(=O)OCC(=O)Nc1ccccc1	.	?	.	.	.
CCC1SC(=NC(=O)c2ccc(Cl)c(Cl)c2)NC1=O (centres undefined)	20	.	.	.	.
Cc1ccc2oc(C(=O)Nc3sc4c(c3C(=O)NCc3ccccc3)CCCC4)cc(=O)c2c1	/	.	/	/	/
C[C@H]1CN([C@@H](C)CO)C(=O)CCCn2nncc2CO[C@H]1CN(C)S(=O)(=O)c1ccc(Oc2ccccc2)cc1	/	.	/	/	/
